Screens from PubChem BioAssay.
The list is a sample of the results.
aSyn UTR act: Activators via SNCA 5'UTR binding, MLPCN; alpha-synuclein 5'UTR reporter, activators screen; 300,000 tested, 7.1% active; activity score, % (tested at 7.5 µM), hits read low; in the data active = activity score below about -60%
The depositor's hits bear a star.

SMILES	aSyn UTR act
O=C(Nc1nnc(-c2ccccc2F)s1)C1CCCO1 (stereo unspecified)	-181*
COc1ccc(CCN2CCCC(CN(C)C(=O)c3cc(C)oc3C)C2)cc1 (stereo unspecified)	-149*
Clc1ccc(OCc2cn3ccccc3n2)c2ncccc12	-158*
C=CCN1C=CC(=C/C=C(/C#N)C(=O)OCC)C=C1	-138*
Cc1ccc2oc(Nc3nc(C)cc(C)n3)nc2c1	-163*
c1csc(-c2csc(-c3cccs3)n2)c1	-104*
Cc1cccc(N=c2c([N+](=O)[O-])nn(-c3ccc(Cl)cc3)n2O)c1	-68*
Cc1[nH]c2ccccc2c1C(=O)CSC(=S)N1CCCCC1	-159*
CN(c1cccc(NC(=O)COc2ccccc2)c1)S(C)(=O)=O	-113*
CC(=O)Nc1ccc(/C=N/N2CCCCC2)cc1	-96*
Cc1cccc(C(=O)Nc2nc3ccc(S(C)(=O)=O)cc3s2)c1	-281*
COc1cc(C(=O)Nc2nc3ccc(C)cc3s2)ccc1OCc1c(C)noc1C	-99*
COc1cc(/C=C(\C#N)C(=O)Nc2cccc(C(=O)O)c2)ccc1OCc1ccc(F)cc1	-90*
O=C(NCCc1ccccc1)c1ccncc1	-146*
Cc1ccc(NC(=O)c2sc(Cl)nc2-c2ccccc2)cc1	-63*
Cc1cc(NC(=O)CCSc2ccccc2)ccc1Br	-62*
CC(=O)c1ccc(NC(=O)c2ccn(C(=O)OCC(C)C)n2)cc1	-86*
Nc1c(-c2ccccn2)cnn1-c1nc(-c2ccc(F)cc2)cs1	-79*
Cc1cc(C(=O)N/N=C/c2c(C)nn(-c3ccccc3)c2C)c(C)o1	-69*
Cc1cc(C(=O)N/N=C/c2cc(Br)cc(Br)c2OC(=O)c2cccc(F)c2)n[nH]1	70
Cc1ccc(Oc2cnc3ccccc3n2)cc1	-127*
COc1ccc2c(c1OC)C(=O)N(c1cccc(C(F)(F)F)c1)C2	-192*
Nc1ccc(C#Cc2c(-c3ccsc3)oc3ccc(N4CCOCC4)cc23)cc1	-168*
Cc1ccc(OCC(=O)Nc2nnn(C)n2)c(C)c1	-87*
CCN(CC)c1nc(C)nc2c1cnn2CCc1ccccc1	-185*
SMILES	aSyn UTR act
Cc1ccnc(Nc2nc(-c3c(C)nc4sccn34)cs2)c1	-103*
O=C1N=C(N2CCCCC2)S/C1=C\c1ccccc1F	-143*
CCc1ccn2cc(-c3ccc4c(c3)OCO4)nc2c1	107
Cc1cc(OCCN2CCOCC2)ccc1Cl	-76*
Cc1cc2ncc(S(C)(=O)=O)c(N)n2n1	60
O=C(NCCCn1ccnc1)c1cc(-c2cccs2)on1	-294*
O=C(Nc1cnc2sccn2c1=O)c1ccccc1Cl	-180*
COc1ccc(NC(=O)Nc2ccc3oc(C)nc3c2)cc1	-164*
CC(/C=N/NC(=O)c1cc(-c2ccc(Cl)cc2)nc2ccccc12)=C\c1ccco1	85
Cc1cccc(NC(=O)c2ccc3c(c2)OCCO3)n1	-84*
COCCNC(=O)c1cc(-c2cccs2)on1	-289*
COc1cc2ccccc2cc1C(=O)Nc1sc2c(c1C(N)=O)CCN(C(C)C)C2	102
Cc1ccc2nc(NC(=O)CSCc3ccccc3)sc2c1	-79*
Cc1cc(-c2ccc(Br)cc2)n[nH]1	-120*
CCc1ccc2nc(N3CCN(C(=O)C(C)(C)C)CC3)sc2c1	-98*
Cc1noc(C)c1C(=O)Nc1nc2ccc(Cl)cc2s1	-82*
Cc1ccc(C2=NN(S(C)(=O)=O)C(c3ccc4c(c3)OCO4)C2)cc1 (stereo unspecified)	-265*
O=[N+]([O-])/C(C(Cl)=C(Cl)Cl)=C(\Nc1ccc(F)cc1)n1cncn1	-102*
Cc1nc(NC(=O)c2ccc(Br)o2)sc1C	-129*
Clc1ccc(-n2ncc3c(NCc4ccccn4)ncnc32)cc1	-123*
Cc1ccc(S(=O)(=O)c2nc(S(=O)(=O)c3ccc(C)cc3)c(N3CCN(CCO)CC3)s2)cc1	-64*
CC(C)(C)C1CCc2onc(C(=O)Nc3cccc(O)c3)c2C1 (stereo unspecified)	-92*
O=C(Nc1ccccc1N1CCCC1)c1ccc([N+](=O)[O-])o1	-112*
CC(C)(C)c1ccc(OCCCC(=O)Nc2ccc(S(N)(=O)=O)cc2)cc1	-146*
Cc1ccc(C(=O)Nc2ccc(C(F)(F)F)n(C)c2=O)cc1	-145*
SMILES	aSyn UTR act
COCCSc1nnc(NC(=O)C(C)(C)C)s1	-90*
C/C(=N\NC(=O)CSc1nc(C)[nH]c1[N+](=O)[O-])c1ccc(F)cc1	-109*
CC(C)(C)S(=O)(=O)Cc1nc(-c2ccc(Cl)c(Cl)c2)cs1	-67*
O=C(CSc1ccc(-c2ccc(-n3cccn3)cc2)nn1)Nc1ccccc1F	-141*
C/C(=N\Nc1ncc(Cl)cc1Cl)c1ccc(OC(F)F)cc1	-62*
CC(C)(O)C#Cc1ccc(C(=O)Nc2ccc3c(c2)OCO3)s1	-143*
Oc1ccc(-c2nnc(-c3ccc(O)cc3)nn2)cc1	-109*
Cn1cccc1C(=O)C(=O)Nc1cc(Cl)cc(Cl)c1	-155*
